# Screens (PubChem)
# IMPase inh: IMPase inhibition in cells; 120,000 tested, under 10 active; P97697; inhibition (IP1 accumulation), % at 46.1 µM; CHO-M1 cells, IP1 accumulation, HTRF TR-FRET ratio; active = well fitted curve in the direction sought with a large enough effect in the signal ratio, not every such curve was filed as active; inconclusive = small, poorly fitted or top-dose-only effect, or a change in a side signal; inactive = no such curve, though single readings can be large or run the other way; the % refers to the signal ratio;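 note: cells stimulated with carbachol in lithium chloride buffer; plate controls were DMSO basal wells for no effect and reference inhibitor wells for full effect; higher means more IMPase inhibition seen as more IP1 and lower FRET ratio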
# Target sequence (P97697 whole entry, looked up): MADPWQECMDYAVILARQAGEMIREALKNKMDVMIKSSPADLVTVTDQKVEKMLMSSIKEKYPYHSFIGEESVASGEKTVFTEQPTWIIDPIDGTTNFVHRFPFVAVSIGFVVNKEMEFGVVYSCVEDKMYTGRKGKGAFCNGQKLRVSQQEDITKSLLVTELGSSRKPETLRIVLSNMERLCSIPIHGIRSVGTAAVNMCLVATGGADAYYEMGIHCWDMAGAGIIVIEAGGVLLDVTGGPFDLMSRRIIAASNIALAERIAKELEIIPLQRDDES
#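 Measured: the HTRF emission ratio (665/620 nm) plus the 620 nm donor channel, each fitted to the Hill equation to give AC50. Cells were CHO-M1 given compounds up to 46 uM and a 30 min carbachol stimulation at 37C.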
# HTT ATP protect: Huntington cell model cytoprotection by ATP luminescence | Potency, µM (doses to about 56.4 µM), for inactives: cytoprotection (ATP increase), most hits filed as activators | PC12 HTT-Q103 induced, cytoprotection, ATP luminescence, 40 h | 0.14% of 230,000 active; note: potency is the fitted concentration of half-maximal effect; % of control where 0% means no effect; nearly all actives have a fitted effect of over 45% in size
#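 Compounds were screened for protection of PC12 cells against cell death after tebufenozide induction (100 nM final) of mutant Huntingtin exon 1 (Q103) fused to GFP.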
# ALDH1A1 inh: ALDH1A1 (human) enzyme inhibition | P00352 | Purified ALDH1A1, NADH fluorescence, propionaldehyde substrate | Potency, µM (titrated, usually from 75.3 µM), for inactives: top-dose activity, negative = inhibition, usual class: inhibitors | 7.3% of 220,000 active | AID 1030; active = well fitted inhibition curve with a large enough effect, not every such curve was filed as active; inconclusive = small, poorly fitted or top-dose-only effect, or another doubt; inactive = no such curve, though single readings can be large or run the other way;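 note: potency is the fitted concentration of half-maximal effect; plate controls were no enzyme wells and a reference inhibitor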
# HttQ103 aggreg: reduces HttQ103-GFP aggregates in PC12 cells. AID 1688. PC12 HttQ103-GFP aggregates, Acumen cytometry, 40 h. 1.1% of 220,000 active. Potency, µM (top dose mostly 46.1 µM), inactives show top-dose activity change, negative = inhibition, usual class: inhibitors; note: potency is the fitted concentration of half-maximal effect; % is set by controls: 0 for no effect and ±100 for the full control effect; nearly all actives have a fitted effect of over 60% in size
#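 Huntingtin Q103 exon 1–GFP aggregates in induced PC12 cells (100 nM tebufenozide) were quantified by cytometry from lysates, with compounds dosed in titration.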
# HPGD block: HPGD (human) dehydrogenase inhibition; P15428; purified HPGD, NADH fluorescence kinetic, PGE2 substrate; Potency, µM, without a hit: top-dose activity change, negative = inhibition, hits mostly inhibitors; 4.3% of 150,000 active; active = well fitted inhibition curve with a large enough effect, not every such curve was filed as active; inconclusive = small, poorly fitted or top-dose-only effect, or another doubt; inactive = no such curve, though single readings can be large or run the other way; note: potency is the fitted concentration of half-maximal effect; % is set by controls: 0 for no effect and ±100 for the full control effect
# Target sequence (P15428 whole entry, looked up): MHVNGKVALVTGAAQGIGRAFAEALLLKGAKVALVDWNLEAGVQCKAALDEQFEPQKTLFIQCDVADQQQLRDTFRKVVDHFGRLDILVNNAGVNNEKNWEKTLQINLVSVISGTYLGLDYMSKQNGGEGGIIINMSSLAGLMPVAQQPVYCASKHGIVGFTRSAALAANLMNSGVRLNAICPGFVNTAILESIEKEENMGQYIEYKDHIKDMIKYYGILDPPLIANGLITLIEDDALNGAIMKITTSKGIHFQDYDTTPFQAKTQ
#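 20 nM HPGD preincubated 15 min at room temperature with compound in 50 mM Tris-HCl pH 8, 0.01% Tween 20. Started with 1 mM NAD+ and 30 uM prostaglandin E2; NADH fluorescence (360/450 nm) read 5 times over 30-s intervals, last minus first.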
# IMPase Li inh: membrane-permeable IMPase blocker, potentiated with lithium. CHO-M1 cells, IP1 TR-FRET (IP-One), carbachol + lithium. Potency, µM (highest dose often 59.4 µM), without a hit: at the highest dose activity, negative = IMPase inhibition, most hits filed as inhibitors. 0.35% of 210,000 active. AID 1457;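 note: IP1 builds up when IMPase is blocked and the TR-FRET signal falls; potency is the fitted concentration of half-maximal effect; plate controls were basal vehicle for no effect and high inhibitor control for full effect; nearly all actives have a fitted effect of over 50% in size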
#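 CHO cells stably expressing M1 receptor (2000/well) were cultured 16–30 h, then exposed to compounds with a small lithium addition for 30 min at 37C. IP1 was measured by TR-FRET competition; AC50 from Hill fits.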
# Starred values were filed as active, the others as inactive; ? = inconclusive; · = no result given; [ ] = dose if it differs, or a comment. Rows were chosen to be rich in hits. Some 9.4% of all compounds tested hit in one or more screens of this group. Unless noted, calls come from the whole dose curve; as a rule, active = well fitted curve in the direction sought with a large enough effect; inconclusive = small, poorly fitted or top-dose-only effect, or another doubt; inactive = no such curve, though single readings can be large; an effect the other way counts as inactive or inconclusive.
SMILES,IMPase inh,HTT ATP protect,ALDH1A1 inh,HttQ103 aggreg,HPGD block,IMPase Li inh
Cc1ccc(N2CCN(Cc3nnc(-c4ccc5c(c4)OCO5)o3)CC2)c(C)c1,-4,·,·,·,·,·
Cc1ccccc1-n1ncc2c(SCC(=O)N3c4ccccc4CC3C)ncnc21 (stereo not drawn),4,-68%,14µM*,4%,3%,11%[38.3 µM]
Cc1nn2c(CN(C(=O)CN3CCOCC3)c3ccccc3)nnc2c2ccccc12,1,5%[10 µM],18µM*,0%,-3%,6%
O=C(Cn1cnc2ccccc2c1=O)N1CCc2ccccc2C1,·,-14%[10 µM],2%,0%,·,4%
CC(Sc1nc2cc([N+](=O)[O-])ccc2n1-c1ccc(F)cc1)C(=O)NCc1ccc2c(c1)OCO2 (stereo not drawn),·,-13%[10 µM],1.4µM*,7%,?,10%
CC(=O)O[C@]1(C(C)=O)CC[C@H]2C3C=C(Cl)C4=CC(=O)[C@@H]5C[C@H]5[C@]4(C)C3CC[C@@]21C (stereo partly drawn),·,·,3%,·,4%,10%
NCCSCc1ccccc1Cl,·,-6%[10 µM],-11%[13.5 µM],·,-15%,5%
Cc1ccc(NC(=O)CN(C)C(=O)CSc2nc3ccccc3c(=O)n2Cc2ccco2)cc1,9,-27%,4%,-6%,·,·
COC(=O)N/N=C(\C)c1ccc2ccccc2c1OC(F)F,·,0.79µM*,8%,?,-10%,-3%
Oc1ccc(-c2cnns2)c(O)c1,·,·,25µM*,?,2µM*,4%
CCN(CC)S(=O)(=O)c1ccc(-c2nnc(SCC(=O)Nc3ccc(OC)cc3)o2)cc1,-11,-6%[10 µM],-4%,-30%,-15%,6%
Cc1ccc(NC(=O)c2ccc([N+](=O)[O-])cc2)cc1S(=O)(=O)N(C)C,·,-55%,?,-1%,·,4%
COc1cc(NS(=O)(=O)c2ccc(NC(=O)c3ccc(OC)c(Br)c3)cc2)nc(OC)n1,-1,·,·,·,·,·
CN1CCc2cccc3c2C1Cc1ccc(O)c(O)c1-3 (stereo not drawn),·,·,?,·,5µM*,19%
Cc1ccc(COc2ccsc2C(=O)NN)cc1,·,-19%[10 µM],6.3µM*,-2%,·,13%
CSc1sc(C(=O)NCC2CC2)c(-c2cccs2)c1C#N,·,1%[10 µM],8.9µM*,-11%[9.22 µM],·,·
O=C(Cn1nnc(-c2ccc(CN3CCOCC3)cc2)n1)N1CCCc2ccccc21,0,1%[10 µM],1%,10%,-10%,-4%[38.3 µM]
COc1ccc(OCC(=O)N/N=C\c2ccco2)cc1,·,-8%[10 µM],9%,-1%[9.22 µM],·,10%
CCOC(=O)c1ccc(N/C=C\C(=O)c2cccc(OC)c2)cc1,·,·,?,11%,-15%,-5%
Cc1ccc(-c2nc(NC(=O)CSc3ccc4ccccc4n3)ns2)cc1,3,·,4%,-25%,-2%,?
O=C(NC1CCS(=O)(=O)C1)c1sc2ccccc2c1Cl (stereo not drawn),·,-60%,3%,1%,·,-3%
CC(=O)c1c(C)oc2c(Cl)cc(NS(=O)(=O)c3cc(C)c(C)cc3C)cc12,-7,·,·,·,·,·
COC(=O)c1sc(N2C(=O)c3oc4ccc(C)cc4c(=O)c3C2c2ccc(OC)cc2)nc1C (stereo not drawn),-3,·,·,·,·,·
O=[N+]([O-])c1ccc(Sc2ccccc2)nc1,·,-5%[0.074 µM],-8%,10%,-5%,1%
CCOc1cc(-c2cc(-c3ccc(C)cc3)nc(N)c2C#N)ccc1O,8,-52%,-11%,?,-24%,16%[38.3 µM]
SMILES,IMPase inh,HTT ATP protect,ALDH1A1 inh,HttQ103 aggreg,HPGD block,IMPase Li inh
Cc1ccc2cc(N)ccc2n1,·,3%[10 µM],2%,-16%[9.22 µM],·,-5%
CC(C(=O)Nc1cccc(S(=O)(=O)N2CCOCC2)c1)N1CCN(C/C=C/c2ccccc2)CC1 (stereo not drawn),·,·,8%,11%,·,5%
O=C(CCS(=O)(=O)Cc1ccccc1F)N1CCc2ccccc2C1,-9,-3%,3.5µM*,7%,-10%,-7%[38.3 µM]
Cc1ccc(NC2Sc3ccccc3NC2=O)cc1 (stereo not drawn),·,14%[10 µM],25µM*,?,·,8%
Cn1c(N)c(C(=O)c2ccc(Cl)cc2)c(=O)n(C)c1=O,1,-1%[10 µM],9%,2.5µM*,·,·
O=C(NCc1cccs1)c1csc2c1CCCCC2,1,-9%,?,10%,22µM*,5%[38.3 µM]
CCN(CC)c1ccc(S(=O)(=O)Nc2cc(Cl)ccc2Cl)cc1NC(=S)NC(=O)C1CCCC1,·,-9%[10 µM],22µM*,-31%,-30%,8%
COc1cc(C/C=C/c2ccccc2)c(OC)cc1O,·,·,?,·,-7%,10%
CC1CN(c2ccc(Oc3ccccc3)cc2)c2nc3c(c(=O)[nH]c(=O)n3C)n2C1 (stereo not drawn),2,-37%,-5%,13%,35µM*,12%[38.3 µM]
CN(CCC(=O)O)S(=O)(=O)c1ccccc1,·,-3%[10 µM],15%[13.5 µM],·,-15%,4%
O=C(CSCc1c(Cl)cccc1Cl)NN=C1CCCC1,·,-32%,1.6µM*,4%,·,-19%
CC1CCN(C(=O)CSc2nc3ccccc3s2)CC1,12,-5%,?,0%,14µM*,-6%[38.3 µM]
O=C(Oc1ccc(-c2cnc3ccccc3n2)cc1)c1cc([N+](=O)[O-])ccc1Cl,5,-23%,0.22µM*,-1%,-15%,-25%[38.3 µM]
O=C(NCc1ccccc1)c1csc2c1CCCCC2,11,-9%[10 µM],18µM*,-10%,8.9µM*,7%[38.3 µM]
CN(C(=O)c1ccc2c(Cl)c3c(nc2c1)CCC3)c1ccccc1,·,·,?,-4%,4.5µM*,16%
O=S(=O)(Nc1nc2ccccc2nc1Cl)c1ccc(Br)cc1,·,-6%,?,10µM*,·,?
